Results filed as inconclusive are left out. Calls of active or inactive are those of the source. Unless noted, calls come from the whole dose curve; as a rule, active = well fitted curve in the direction sought with a large enough effect; inconclusive = small, poorly fitted or top-dose-only effect, or another doubt; inactive = no such curve, though single readings can be large; an effect the other way counts as inactive or inconclusive.

For experiment [1], the target named is Estrogen receptor (Homo sapiens) (UniProt P03372). The experiment is described as follows: qHTS assay for small molecule antagonists of estrogen receptor alpha signaling (AID 588513; active = well fitted curve in the direction sought with a large enough effect in the signal ratio, with a control signal flat, not every such curve was filed as active; the % refers to the signal ratio; note: % is set by controls: 0 for no effect and ±100 for the full control effect). In short, it runs like this:
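ER-alpha-UAS-bla GripTite HEK 293 cells in 2% charcoal/dextran-treated FBS medium; compounds titrated (1:2, duplicate), then stimulated with 0.5 nM 17-beta-estradiol for 18 h at 37C. CCF4 beta-lactamase fluorescence; Hill-fit IC50 and efficacy.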

Experiment [2] has the same target. The experiment is described as follows: qHTS assay for small molecule agonists of estrogen receptor alpha signaling (AID 588514; calls by dose curve;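 note: 0% = vehicle only and 100% = reference agonist; nearly all actives have a fitted effect of over 70% in size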). In short, it runs like this: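 Fluorescence from CCF4 cleavage reports ER-alpha-driven beta-lactamase expression in HEK 293 cells treated 18 hrs at 37 C. Data normalized to 17-beta-estradiol (20 nM) and DMSO, fitted to Hill equation.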

In experiment [3] the target is Peroxisome proliferator-activated receptor gamma (Homo sapiens) (UniProt P37231). Kind of experiment: qHTS assay for small molecule agonists of peroxisome proliferator-activated receptor gamma signaling (AID 588536; active = well fitted curve in the direction sought with a large enough effect in the signal ratio, with a control signal flat, not every such curve was filed as active; the % refers to the signal ratio;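 note: 0% = DMSO basal wells and 100% = rosiglitazone at 2 µM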). In short, it runs like this:
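Compound treatment: 16 h, 37 C, HEK293 GeneBLAzer cells. Detection: CCF4, 2 h RT. Values: Hill-fit EC50, efficacy as % of 2 uM rosiglitazone.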

Experiment [4] has the same target. Kind of experiment: qHTS assay for small molecule antagonists of peroxisome proliferator-activated receptor gamma signaling (AID 588537; active = well fitted inhibition curve with a large enough effect in the signal ratio, with a control signal flat, not every such curve was filed as active; the % refers to the signal ratio;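 note: reporter cells co-stimulated with 50 nM rosiglitazone agonist during compound treatment; % of control where 0% means no effect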). In a few lines: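 Cell-based beta-lactamase assay; GW9662 served as the antagonist control. Stimulation used rosiglitazone, final 50 nM, 16 h, 37 C.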
The target of experiment [5] is Vitamin D3 receptor (Homo sapiens) (UniProt P11473). The experiment is described as follows: qHTS assay for small molecule antagonists of vitamin D receptor signaling (AID 588541; calls by dose curve;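 note: receptor activated by calcitriol during compound treatment; series mostly up to about 77 µM; % is set by controls: 0 for no effect and ±100 for the full control effect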). In a few lines:
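Antagonist-mode beta-lactamase reporter assay: HEK293T VDR-UAS-bla cells were exposed to titrated compound alongside 1-alpha,25-dihydroxyvitamin D3 at 3 nM final for 16 h. Values were normalized to the 50 nM agonist control and DMSO basal, with IC50 and efficacy from Hill equation fits.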

The target is the same in experiment [6]. The experiment is described as follows: qHTS assay for small molecule agonists of vitamin D receptor signaling (AID 588543; calls by dose curve;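 note: 0% = DMSO basal and 100% = reference agonist control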). In a few lines:
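VDR-UAS-bla HEK293T cells, 2000/well, 2% charcoal-stripped FBS; compound titration 16 h at 37 C; CCF4 beta-lactamase ratio read. Normalized to 50 nM 1-alpha,25-dihydroxyvitamin D3 (100%) and DMSO; Hill fit gives EC50, efficacy.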

The nature of experiment [7]: qHTS assay for small molecule agonists of retinoid X receptor alpha signaling (AID 588544; calls by dose curve;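 for activation: 0% = DMSO basal wells and 100% = reference agonist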). The note with it: HEK293T RXRa-UAS-bla, beta-lactamase reporter, 18 h; 530 nm emission.
Experiment [8] has as its target Retinoic acid receptor RXR-alpha (Homo sapiens) (UniProt P19793). The description is as above.
Experiment [9] has as its target Thyroid hormone receptor beta (Homo sapiens) (UniProt P10828). The experiment is described as follows: qHTS assay for small molecule agonists of thyroid hormone receptor beta signaling (AID 588545; calls by dose curve). In short, it runs like this:
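In this cell-based screen, titrated compounds act on HEK 293 cells held in medium with 2% charcoal/dextran FBS, NEAA and pyruvate for 18 hrs at 37 C. Responses are expressed relative to T3 (10 nM) as 100% and basal DMSO as 0%.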

Experiment [10] in a line: qHTS assay for small molecule antagonists of retinoid X receptor alpha signaling (AID 588546; active = well fitted inhibition curve with a large enough effect in the signal ratio, with a control signal flat, not every such curve was filed as active; the % refers to the signal ratio;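 note: cells stimulated with 9-cis-retinoic acid as agonist; % is set by controls: 0 for no effect and ±100 for the full control effect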). To be noted: HEK293T RXRa-UAS-bla, beta-lactamase ratio, antagonist mode; measured here: W530 green channel, cytotoxicity proxy. In a few lines:
(§1)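 Beta-lactamase reporter inhibition, read as CCF4 fluorescence ratio (ex 405, em 460/530 nm) after 2 h at RT. HEK293T UAS-bla cells, 2500/well, were stimulated with 9-cis-RA at 500 or 100 nM final alongside test compound for 18 h at 37 C.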

Experiment [11] addresses Retinoic acid receptor RXR-alpha (Homo sapiens) (UniProt P19793). The experiment is described as above. To be noted: HEK293T RXRa-UAS-bla, beta-lactamase ratio, antagonist mode. In a few lines:
as §1

The nature of experiment [12]: qHTS assay for small molecule agonists of the antioxidant response element (ARE) signaling pathway (AID 651741; active = well fitted activation curve with a large enough effect in the signal ratio; the % refers to the signal ratio; note: % of control where 0% means no effect). In short, it runs like this: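 Agonist activity is measured as ARE-driven beta-lactamase expression in a stable HepG2 reporter line, using 16 h compound treatment at 37 C and a FRET substrate fluorescence readout after 2 h.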
The nature of experiment [13]: qHTS assay for small molecule activators of the p53 signaling pathway (AID 651743; active = well fitted activation curve with a large enough effect in the signal ratio, not every such curve was filed as active; the % refers to the signal ratio; note: series mostly up to about 92 µM; % of control where 0% means no effect). The note with it: HCT-116 p53RE-bla, beta-lactamase FRET ratio, 16 h; activation: stronger effect = higher value. In a few lines:
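A beta-lactamase reporter under p53 response element control, stably carried by HCT-116 cells, reported pathway activation. Test compounds were applied for 16 hours at 37 C, and fluorescence was measured 2 hours after adding the B/G FRET substrate.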

Experiment [14] can be described thus: qHTS assay for small molecule activators of the nuclear factor-kappa B (NF-kB) signaling pathway (AID 651749; active = well fitted activation curve with a large enough effect in the signal ratio; the % refers to the signal ratio; note: series mostly up to about 77 µM; % of control where 0% means no effect). To be noted: NF-kB-bla ME-180 cells, beta-lactamase FRET ratio, 16 h; activation: stronger effect = higher value. In short, it runs like this: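 FRET-based beta-lactamase detection in ME-180 cells reports NF-kB response-element-driven transcription following overnight (16 hr) compound treatment.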

Experiment [15] can be described thus: qHTS assay for environmental chemicals that activate the Aryl hydrocarbon Receptor (AhR) signaling pathway (AID 651777). Note: % of control where 0% means no effect; nearly all actives have a fitted effect of over 15% in size. The note with it: 1A2-DRE human hepatoma cells, luciferase, 24 h; activation: stronger effect = higher value. In short, it runs like this: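 Luminescence (One-Glo, 30 min, room temperature) reports AhR-driven luciferase in stably transfected human hepatoma cells bearing DRE and CYP1A2 promoter. Cells (1,200/well) were treated with compound for 24 hr at 37 C in qHTS format.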

The target in experiment [16] is Peroxisome proliferator-activated receptor alpha (Homo sapiens) (UniProt Q07869). The experiment is described as follows: qHTS assay for small molecule agonists of the peroxisome proliferator-activated receptor alpha (PPARalpha) signaling pathway (AID 651778). Note: % of control where 0% means no effect. To be noted: PathHunter PPARalpha complementation, chemiluminescence, 6 h; stronger effect = higher value. In short, it runs like this:
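Chemiluminescence from complemented enzyme reported PPARalpha activation in cells after 6 hr of compound treatment at 37 C. The detection reagent was incubated for 60 min at room temperature, and compounds were scored as agonists.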

A short description of experiment [17]: qHTS assay for small molecule agonists of the antioxidant response element (ARE) signaling pathway measured by Nrf2-dependant transcriptional activity - cell viability counter screen (AID 720653; active = well fitted curve in the direction sought with a large enough effect in the repeat runs; an effect the other way counts as inactive or inconclusive; note: % is set by controls: 0 for no effect and ±100 for the full control effect). The note with it: ARE-bla HepG2 viability, CellTiter-Glo ATP luminescence, 16 h; max response: stronger effect = lower value. In short, it runs like this:
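Cytotoxicity counter screen: intracellular ATP quantified by CellTiter-Glo luminescence in the same ARE-bla HepG2 plates, after 16 h compound exposure and a 2 h beta-lactamase substrate step.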

Experiment [18] can be described thus: qHTS assay for cell viability of HEK293 cells (AID 743288). Note: % is set by controls: 0 for no effect and ±100 for the full control effect; nearly all actives have a fitted effect of over 50% in size. The note with it: ATP luminescence (CellTiter-Glo), 18 h; max response: stronger effect = lower value. In short, it runs like this: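 Steps: plate 2,000 parental HEK293 cells per well; incubate ≥5 h, 37 C; add compounds in DMSO; incubate 18 h, 37 C; add CellTiter-Glo; wait 30 min at room temperature; read luminescence.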

The nature of experiment [19]: qHTS assay for cell viability of the p53RE-bla HCT-116 cell line (AID 743292). Note: % is set by controls: 0 for no effect and ±100 for the full control effect; nearly all actives have a fitted effect of over 55% in size. In short, it runs like this:
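ATP-based luminescent viability (CellTiter-Glo, 30 min RT) after 16 h compound treatment at 37 C of p53RE-bla HCT-116 cells, seeded at 4,000 cells/well and rested 5 h before dosing.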

The target of experiment [20] is Furin (Homo sapiens) (UniProt P09958). Kind of experiment: Furin counterscreen qHTS for Zika virus inhibitors (AID 1347149).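 Note: purified recombinant full-length human furin enzyme at 5 nM; fluorescence gain from furin cutting a BOC-RVRR-AMC peptide substrate over 15 min; top concentration of the series differs between compounds; plate controls were no-inhibitor control for no effect and no-enzyme control for full effect; nearly all actives have a fitted effect of over 70% in size.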 In short, it runs like this: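 Counterscreen measures cleavage of 2 microM BOC-RVRR-AMC, below its ~15 microM Km, by 5 nM full-length human furin at pH 7.0 after a 15-min compound preincubation. Inhibition derives from the 15-min fluorescence increase at 37C.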

In experiment [21] the test system is Zika virus NS2B-NS3 protease (unlinked). Kind of experiment: Optimization of GU AMC qHTS for Zika virus inhibitors: Unlinked NS2B-NS3 protease assay (AID 1347151).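 Note: series mostly up to about 52 µM; 0% = no-inhibitor control and -100% = no-enzyme control; nearly all actives have a fitted effect of over 80% in size.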 In short, it runs like this:
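Noncovalent NS2B hydrophilic domain–NS3 protease complex (25 nM final) in 10 mM Tris-HCl pH 8.0, 0.01% Tween 20; AMC substrate, room temperature 15 min (~20% conversion); fluorescence change normalized, 4-parameter Hill fit.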

Experiment [22] can be described thus: Vero cells viability qHTS for Zika virus inhibitors (AID 1347167). Note: % is set by controls: 0 for no effect and ±100 for the full control effect. In a few lines:
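Luminescent ATP readout (CellTiter Glo) after 30 min at 37 degrees C gives viability; cells in DMEM + 4% FBS were treated 24 to 48 hours with compound, following overnight attachment.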

A short description of experiment [23]: Tertiary RLuc qRT-PCR qHTS assay for Zika virus inhibitors (AID 1347169). Note: top concentration of the series differs between compounds; % is set by controls: 0 for no effect and ±100 for the full control effect; nearly all actives have a fitted effect of over 55% in size. In a few lines: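 Vero cells (1,000/well) infected with recombinant ZIKV-RLuc (Cambodian) at MOI 1-2 after compound addition, 48-72 hrs at 37 degrees C. Live-cell Renilla luciferase substrate added; luminescence read after 1-1.5 hrs.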
In experiment [24] the target is Nuclear receptor subfamily 1 group I member 2 (Rattus norvegicus) (UniProt Q9R1A7). Kind of experiment: qHTS assay for small molecule activators of the rat pregnane X receptor (rPXR) signaling pathway (AID 651751; call rule not given here; note: 0% is about no effect). The note with it: rPXR reporter cells, luciferase (One-Glo), 24 h.
Sequence of Nuclear receptor subfamily 1 group I member 2 (Rattus norvegicus) (Q9R1A7 whole entry, looked up): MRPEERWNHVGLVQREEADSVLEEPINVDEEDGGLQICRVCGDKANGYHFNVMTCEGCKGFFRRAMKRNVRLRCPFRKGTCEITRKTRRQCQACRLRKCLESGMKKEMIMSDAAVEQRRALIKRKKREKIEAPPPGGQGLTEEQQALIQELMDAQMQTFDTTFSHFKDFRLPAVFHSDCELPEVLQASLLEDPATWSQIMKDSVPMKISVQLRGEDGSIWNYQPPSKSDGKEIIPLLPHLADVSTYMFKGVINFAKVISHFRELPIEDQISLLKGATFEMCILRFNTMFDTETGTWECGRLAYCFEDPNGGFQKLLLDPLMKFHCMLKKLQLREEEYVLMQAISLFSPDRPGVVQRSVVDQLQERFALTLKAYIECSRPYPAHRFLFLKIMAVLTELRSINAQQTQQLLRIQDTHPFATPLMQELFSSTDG

Sequence of Peroxisome proliferator-activated receptor gamma (Homo sapiens) (P37231 whole entry, looked up): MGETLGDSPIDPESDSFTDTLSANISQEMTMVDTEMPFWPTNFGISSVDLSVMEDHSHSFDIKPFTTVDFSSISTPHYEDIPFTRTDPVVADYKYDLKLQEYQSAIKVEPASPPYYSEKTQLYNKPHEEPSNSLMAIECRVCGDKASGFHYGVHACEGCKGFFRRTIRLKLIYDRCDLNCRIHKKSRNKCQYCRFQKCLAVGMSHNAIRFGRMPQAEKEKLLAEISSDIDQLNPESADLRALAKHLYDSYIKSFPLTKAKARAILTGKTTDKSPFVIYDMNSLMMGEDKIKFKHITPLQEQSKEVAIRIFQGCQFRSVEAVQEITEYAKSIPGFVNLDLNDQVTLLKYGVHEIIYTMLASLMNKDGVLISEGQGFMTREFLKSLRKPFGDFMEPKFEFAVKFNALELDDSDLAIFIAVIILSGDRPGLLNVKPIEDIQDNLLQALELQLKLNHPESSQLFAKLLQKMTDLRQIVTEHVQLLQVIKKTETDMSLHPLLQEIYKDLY
Sequence of Vitamin D3 receptor (Homo sapiens) (P11473 whole entry, looked up): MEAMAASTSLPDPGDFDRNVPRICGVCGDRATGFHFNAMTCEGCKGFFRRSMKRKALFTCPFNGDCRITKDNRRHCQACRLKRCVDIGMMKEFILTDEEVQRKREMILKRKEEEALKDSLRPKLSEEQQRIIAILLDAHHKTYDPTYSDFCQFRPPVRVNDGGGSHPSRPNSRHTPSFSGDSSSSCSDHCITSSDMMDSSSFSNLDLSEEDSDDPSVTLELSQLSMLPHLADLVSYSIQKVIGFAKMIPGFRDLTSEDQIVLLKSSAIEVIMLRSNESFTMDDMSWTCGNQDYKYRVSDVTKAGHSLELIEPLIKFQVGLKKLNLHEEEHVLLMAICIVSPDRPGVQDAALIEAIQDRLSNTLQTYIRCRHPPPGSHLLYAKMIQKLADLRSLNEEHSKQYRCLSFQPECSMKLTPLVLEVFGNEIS
Sequence of Retinoic acid receptor RXR-alpha (Homo sapiens) (P19793 whole entry, looked up): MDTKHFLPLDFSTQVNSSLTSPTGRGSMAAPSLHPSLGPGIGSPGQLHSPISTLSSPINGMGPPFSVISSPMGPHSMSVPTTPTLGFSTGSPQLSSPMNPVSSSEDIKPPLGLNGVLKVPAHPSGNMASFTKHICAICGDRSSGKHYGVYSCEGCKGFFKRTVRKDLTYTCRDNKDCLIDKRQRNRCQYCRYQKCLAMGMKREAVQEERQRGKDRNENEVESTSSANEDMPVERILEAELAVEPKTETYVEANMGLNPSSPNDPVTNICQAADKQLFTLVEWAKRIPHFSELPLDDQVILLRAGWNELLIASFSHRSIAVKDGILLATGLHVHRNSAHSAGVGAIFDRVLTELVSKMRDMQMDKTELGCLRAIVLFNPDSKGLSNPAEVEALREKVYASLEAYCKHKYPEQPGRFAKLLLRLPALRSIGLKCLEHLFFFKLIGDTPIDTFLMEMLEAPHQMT
Sequence of Estrogen receptor (Homo sapiens) (P03372 whole entry, looked up): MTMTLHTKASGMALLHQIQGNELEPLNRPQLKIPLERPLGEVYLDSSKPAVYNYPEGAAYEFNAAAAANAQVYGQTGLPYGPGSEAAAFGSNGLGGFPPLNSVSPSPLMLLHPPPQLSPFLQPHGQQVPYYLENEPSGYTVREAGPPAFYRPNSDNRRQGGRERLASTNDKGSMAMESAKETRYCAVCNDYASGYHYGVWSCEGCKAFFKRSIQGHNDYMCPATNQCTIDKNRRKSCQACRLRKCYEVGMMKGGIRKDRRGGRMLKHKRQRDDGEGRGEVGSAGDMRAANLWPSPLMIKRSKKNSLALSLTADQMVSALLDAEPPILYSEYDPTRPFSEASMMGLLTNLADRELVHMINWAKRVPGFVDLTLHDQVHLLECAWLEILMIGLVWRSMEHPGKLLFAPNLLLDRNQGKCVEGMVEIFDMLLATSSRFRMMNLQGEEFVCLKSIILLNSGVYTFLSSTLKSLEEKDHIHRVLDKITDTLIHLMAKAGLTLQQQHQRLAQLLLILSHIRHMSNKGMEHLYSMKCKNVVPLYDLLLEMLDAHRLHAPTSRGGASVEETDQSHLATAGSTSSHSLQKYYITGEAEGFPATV
Sequence of Thyroid hormone receptor beta (Homo sapiens) (P10828 whole entry, looked up): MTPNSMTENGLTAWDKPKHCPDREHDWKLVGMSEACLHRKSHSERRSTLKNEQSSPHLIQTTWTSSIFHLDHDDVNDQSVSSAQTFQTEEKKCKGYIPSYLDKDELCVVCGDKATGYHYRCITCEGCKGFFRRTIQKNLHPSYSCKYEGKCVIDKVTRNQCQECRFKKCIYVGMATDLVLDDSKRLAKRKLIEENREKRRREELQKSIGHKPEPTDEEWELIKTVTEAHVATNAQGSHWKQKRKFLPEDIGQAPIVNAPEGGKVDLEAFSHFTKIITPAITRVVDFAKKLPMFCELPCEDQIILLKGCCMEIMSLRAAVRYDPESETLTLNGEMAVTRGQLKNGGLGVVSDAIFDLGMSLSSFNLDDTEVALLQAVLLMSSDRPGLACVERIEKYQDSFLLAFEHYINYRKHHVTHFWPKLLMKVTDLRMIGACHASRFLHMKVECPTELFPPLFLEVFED
Sequence of Peroxisome proliferator-activated receptor alpha (Homo sapiens) (Q07869 whole entry, looked up): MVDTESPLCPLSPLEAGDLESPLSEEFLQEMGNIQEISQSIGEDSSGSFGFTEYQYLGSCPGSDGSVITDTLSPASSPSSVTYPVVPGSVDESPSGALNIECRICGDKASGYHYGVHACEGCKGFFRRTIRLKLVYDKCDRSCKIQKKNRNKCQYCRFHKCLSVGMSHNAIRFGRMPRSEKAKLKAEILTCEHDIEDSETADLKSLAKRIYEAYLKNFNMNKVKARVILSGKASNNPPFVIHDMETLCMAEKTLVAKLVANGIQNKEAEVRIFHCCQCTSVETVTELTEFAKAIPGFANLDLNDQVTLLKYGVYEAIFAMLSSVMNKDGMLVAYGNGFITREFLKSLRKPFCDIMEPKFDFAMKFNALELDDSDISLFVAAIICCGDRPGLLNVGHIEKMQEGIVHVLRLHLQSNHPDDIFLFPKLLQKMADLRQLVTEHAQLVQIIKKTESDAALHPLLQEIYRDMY
Sequence of Furin (Homo sapiens) (P09958 whole entry, looked up): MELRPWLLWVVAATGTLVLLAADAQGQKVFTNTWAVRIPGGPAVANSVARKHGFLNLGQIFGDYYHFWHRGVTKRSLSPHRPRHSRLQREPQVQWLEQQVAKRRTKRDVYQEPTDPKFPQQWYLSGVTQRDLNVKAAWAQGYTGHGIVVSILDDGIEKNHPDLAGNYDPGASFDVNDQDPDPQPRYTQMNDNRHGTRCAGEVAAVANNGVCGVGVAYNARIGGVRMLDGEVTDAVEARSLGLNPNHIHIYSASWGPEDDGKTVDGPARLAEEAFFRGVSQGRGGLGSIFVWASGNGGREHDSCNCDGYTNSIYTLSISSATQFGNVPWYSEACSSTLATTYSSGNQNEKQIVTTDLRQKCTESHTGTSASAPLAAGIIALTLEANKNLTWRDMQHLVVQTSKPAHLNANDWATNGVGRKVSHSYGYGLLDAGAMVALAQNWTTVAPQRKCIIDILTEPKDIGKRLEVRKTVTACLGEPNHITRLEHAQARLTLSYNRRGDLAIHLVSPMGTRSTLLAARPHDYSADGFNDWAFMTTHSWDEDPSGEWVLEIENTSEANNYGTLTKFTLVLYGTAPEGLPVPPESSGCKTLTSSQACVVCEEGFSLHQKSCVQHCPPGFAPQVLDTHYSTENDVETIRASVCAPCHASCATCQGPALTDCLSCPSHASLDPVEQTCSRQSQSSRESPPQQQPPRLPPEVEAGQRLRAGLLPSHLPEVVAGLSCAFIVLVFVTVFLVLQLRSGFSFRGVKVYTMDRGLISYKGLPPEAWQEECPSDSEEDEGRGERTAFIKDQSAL

Turning to `CC(C)OC(=O)Nc1ccccc1`, the Potency entry in experiment [1], in experiment [2], in experiment [4], in experiment [6], in experiment [9] and in [12] was “inactive” in each case. In addition, the Potency result in experiment [20], in [22] and in [23] was “inactive” throughout. Besides, the call in experiment [3], in [5], in experiment [8], in experiment [19] and in [21] was inactive. Moreover, the max response in experiment [7] was -15.4%; in experiment [10], -6.41%; in [11], -6.43% (inactive); in experiment [16], -0.246% (inactive); in experiment [17], -3.27% (inactive); in experiment [18] it was -1.53% (inactive). Moreover, the max response in experiment [24] is 10.9% (inactive). Besides, the figures for the activation in experiment [13], in experiment [14] and in experiment [15] were -1.81% (inactive), 0.27% (inactive) and 12.4% (inactive), respectively.
